The subject of one assay is HEK293. The assay is described as follows: Cytotoxic Profiling of Annotated Libraries Using Quantitative High-Throughput Screening (AID 1296008). The conditions noted are these: Five cell lines viability, CellTiter-Glo ATP luminescence, 48-72 h; max response: stronger effect = lower value. In outline: (§1)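 Cells exposed to compounds for 48 or 72 hr at 37 degrees Celsius. Viability read as ATP-coupled luminescence with CellTiter-Glo after 10 min at room temperature.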
(In general: In ATP-based viability assays light output follows the ATP content of the culture.)

The test system of assay [1] is HaCat. The description is as above. The conditions noted are these: Five cell lines viability, CellTiter-Glo ATP luminescence, 48-72 h; max response: stronger effect = lower value. In outline: as §1
For another assay, the system named is KB-3-1. The assay is described as above. The conditions noted are these: Five cell lines viability, CellTiter-Glo ATP luminescence, 48-72 h; max response: stronger effect = lower value. In outline: as §1
Another assay has as its system MCC-13. As to the kind of experiment: qHTS assay to identify novel small-molecules to repurpose for Merkel cell carcinoma treatment (AID 1296009). The conditions noted are these: MCC and control cell lines, CellTiter-Glo viability, 72 h; series mostly up to 46 µM. In outline: (§2)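 Cells were incubated with compound for 72 hr at 37 degree celsius before CellTiter-Glo addition. Luminescence was normalized with no-cell wells as full cytotoxicity and DMSO as baseline.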
(In qHTS, concentration-response curves come from the screen itself.)

A further assay deals with MKL-1. Described as above. The conditions noted are these: MCC and control cell lines, CellTiter-Glo viability, 72 h; series mostly up to 46 µM. In outline:
as §2

Another assay deals with NIH3T3. The assay is described as follows: Cytotoxic Profiling of Annotated Libraries Using Quantitative High-Throughput Screening (AID 1296008). Particulars: Five cell lines viability, CellTiter-Glo ATP luminescence, 48-72 h; max response: stronger effect = lower value. In outline:
as §1

The next assay concerns MKL-2. The assay is described as follows: qHTS assay to identify novel small-molecules to repurpose for Merkel cell carcinoma treatment (AID 1296009). Particulars: MCC and control cell lines, CellTiter-Glo viability, 72 h; series mostly up to 46 µM. In outline:
as §2

For a further assay, the system named is MCC-26. Described as above. Particulars: MCC and control cell lines, CellTiter-Glo viability, 72 h; series mostly up to 46 µM. In outline: as §2
Assay [2] deals with HACAT. The assay is described as above. Particulars: MCC and control cell lines, CellTiter-Glo viability, 72 h; at 44.8 µM (top of the series) unless noted. In outline: as §2
A further assay deals with HEK293T. The assay is described as above. Particulars: MCC and control cell lines, CellTiter-Glo viability, 72 h; at 44.8 µM (top of the series). In outline:
as §2

Several values for one entry are separate records, joined by “and”; a condition that tells them apart may be missing. Identical values can stand only once. Inconclusive results are not listed. Where a structure was tested more than once in an assay, its records may differ in their call. Activity calls are given as the source filed them. The call rests on the fitted dose curve; in most records, active means well fitted inhibition curve with a large enough effect; inconclusive means small, poorly fitted or top-dose-only effect; inactive means flat fitted curve, though single readings scatter.
Further: nearly all actives have a fitted effect of over 60% in size.
On the % scale 0 is the no-effect control and ±100 the full control effect; potency means the concentration at half of the fitted maximal effect.

For the compound `CC(=O)NC(C)c1ccc(Oc2ccc(OC(C)C)cc2)cc1` (centres undefined), in the assay with HEK293, the Potency is 14.8 µM (active). The max response in the assay on HaCat [1] was -3.76% (inactive); with KB-3-1 it was 7.61% (inactive). Further, the Potency result in the assay with MCC-13 and in the assay on MKL-1 was “inactive” throughout.
`Nc1nc2[nH]cc(CCc3ccc(C(=O)N[C@@H](CCC(=O)O)C(=O)O)cc3)c2c(=O)[nH]1`: the Potency in the assay on HEK293 is 1.48 µM (active); in the assay with NIH3T3 it was 1.18 µM (active). Besides, the max response in the assay on KB-3-1 is -20.9% (inactive) and 0.617% (inactive). In addition, the Potency entry in the assay on MCC-13, in the assay with MKL-1 and in the assay with MKL-2 was “inactive” throughout.
As for `CC1(C)SCCN(S(=O)(=O)c2ccc(OCC#CCO)cc2)[C@@H]1C(=O)NO`, the results for the max response in the assay on HEK293 and in the assay on NIH3T3 were -25.6% (inactive) and -11.8% (inactive), respectively. Also, in the assay with KB-3-1, the result was inactive. Moreover, the Potency entry with MCC-13, with MCC-26 and in the assay with MKL-2 was “inactive” in each case.
For the compound `COc1c(Cl)cc2c([nH]c3cnccc32)c1NC(=O)c1cccnc1C`, the result in the assay with HaCat [1], in the assay on KB-3-1 and in the assay on HACAT [2] was inactive. Moreover, the max response in the assay on KB-3-1 was 9.41% (inactive); in the assay on NIH3T3, -6% (inactive) and -16.3% (inactive). For the same compound, the Potency result in the assay with MCC-13, with MCC-26, in the assay with MKL-1 and in the assay with MKL-2 was “inactive” in each case.
As for `O=C1CCCC2=C1C(c1[nH]ncc1Cl)N=C(Nc1nc3ccccc3o1)N2` (centres undefined), the max response was -0.0608% (inactive) in the assay with HaCat [1], 5.25% (inactive) with KB-3-1 and -1.09% (inactive) in the assay with NIH3T3. For the same compound, the call in the assay with HaCat [1], in the assay on KB-3-1, in the assay on NIH3T3 and with HACAT [2] was inactive. For the same compound, the Potency entry in the assay with MCC-13, with MCC-26, in the assay on MKL-1 and with MKL-2 was “inactive” throughout.
As for `COc1ccccc1[C@H](c1cccc2ccccc12)[C@@](C)(C#N)C(=O)N1CCC(c2cccc(C(F)(F)F)c2)CC1`, the Potency with HEK293 was 13.2 µM (active). In addition, in the assay with HaCat [1], the max response is -11.9% (inactive). Further, the Potency result with MCC-13 and in the assay with MCC-26 was “inactive” in each case.
Regarding `Cc1ccc(-n2nc(C(C)(C)C)cc2NC(=O)Nc2ccc(OCCN3CCOCC3)c3ccccc23)cc1`, the max response in the assay on HaCat [1] is -3.92% (inactive); in the assay on NIH3T3, -5.48% (inactive). The call in the assay with HaCat [1], with KB-3-1 and with HACAT [2] was inactive. Moreover, the Potency result in the assay on MCC-13 and in the assay on MCC-26 was “inactive” throughout. For the same compound, the Potency entry was “inactive and 23.7 µM (active)” in the assay with MKL-1; 18.8 µM (active) with MKL-2.
Turning to `CNC(=O)c1ccccc1Sc1ccc2c(/C=C/c3ccccn3)n[nH]c2c1`, the Potency was 23.7 µM (active) and 14.6 µM (active) in the assay with HEK293; 11.6 µM (active) in the assay on KB-3-1; 8.41 µM (active) and 7.31 µM (active) in the assay on NIH3T3. Moreover, the max response in the assay on KB-3-1 is -28.7% (inactive).
On to `CCOc1ccn(-c2ccc(F)cc2)c(=O)c1C(=O)Nc1ccc(Oc2ccnc(N)c2Cl)c(F)c1`, for which the Potency is 26.4 µM (active) in the assay with HEK293, 23.5 µM (active) with HaCat [1] and 13.2 µM (active) in the assay with KB-3-1. The Potency entry in the assay with MCC-13, in the assay with MCC-26, in the assay on MKL-1 and in the assay with MKL-2 was “inactive” in each case.
Turning to `Cc1cc(-c2ccc(CC(=O)Nc3ccc(-c4cccnc4)cc3)cc2)ccn1`, the Potency with HEK293 is 9.35 µM (active). Besides, the call in the assay on HaCat [1] and in the assay with HACAT [2] was inactive. The Potency entry in the assay with MCC-13, in the assay on MCC-26 and in the assay on MKL-1 was “inactive” each time.
Turning to `C[C@]12CCC(=O)C=C1CC[C@@H]1[C@@H]2[C@@H](O)C[C@@]2(C)[C@H]1CC[C@]2(O)C(=O)CO`, the max response in the assay with HEK293 is -3.59% (inactive); in the assay on NIH3T3, 1.04% (inactive). In addition, the Potency result in the assay on MCC-13, in the assay with MCC-26, in the assay on MKL-1 and in the assay on MKL-2 was “inactive” throughout.
For `Cc1cc([C@@H](C)Nc2ccccc2C(=O)O)c2nc(N3CCOCC3)cc(=O)n2c1`, the Potency is 19.1 µM (active) in the assay on HEK293 and 12.1 µM (active) in the assay with NIH3T3. Further, the Potency entry with MCC-13 and in the assay with MKL-1 was “inactive” throughout.
For `CN[C@@H](C)C(=O)N[C@H]1CCCC[C@H]2CC[C@@H](C(=O)N[C@@H](c3ccccc3)c3cn(CCCCc4ccc(CCCCn5cc([C@@H](NC(=O)[C@@H]6CC[C@@H]7CCCC[C@H](NC(=O)[C@H](C)NC)C(=O)N76)c6ccccc6)nn5)cc4)nn3)N2C1=O`, the compound was classed as inactive with HEK293, in the assay with HaCat [1], in the assay with NIH3T3, in the assay with HACAT [2] and with HEK293T. Moreover, the Potency result with MCC-13 and in the assay on MCC-26 was “inactive” throughout. In addition, the Potency was 23.5 µM (active) with MKL-1 and 9.35 µM (active) with MKL-2.
Turning to `Cc1cc2c(F)c(Oc3ncnn4cc(OC[C@@H](C)O)c(C)c34)ccc2[nH]1`, the Potency in the assay on HEK293 is 3.72 µM (active). Also, the max response with HaCat [1] was -13.8% (inactive). For the same compound, the Potency entry with MCC-13, with MCC-26 and in the assay with MKL-1 was “inactive” throughout.
Regarding `CCCS(=O)(=O)Nc1ccc(F)c(C(=O)c2c[nH]c3ncc(-c4ccc(Cl)cc4)cc23)c1F`, the max response was -5.51% (inactive) in the assay with HEK293, -13.3% (inactive) in the assay on HaCat [1] and 4.09% (inactive) with KB-3-1. Besides, the Potency entry in the assay on MCC-13, with MCC-26, in the assay with MKL-1 and in the assay with MKL-2 was “inactive” in each case.
Turning to `CCc1cncnc1N1CCN(Cc2nc3ccc(C(F)(F)F)cc3[nH]2)CC1`, in the assay with HEK293, the Potency is 14.8 µM (active) and 13 µM (active). Further, in the assay on HaCat [1], the max response was -29.7% (inactive). Further, the Potency entry in the assay with MCC-13, in the assay with MCC-26, with MKL-1 and in the assay on MKL-2 was “inactive” throughout.
For `CCCCCCCc1ccc(CCc2cccc(O)c2C(=O)O)cc1`, the outcome with HaCat [1] and in the assay on HACAT [2] was inactive. In addition, the Potency result in the assay on MCC-13, with MCC-26, in the assay on MKL-1 and in the assay with MKL-2 was “inactive” throughout.
For `Cc1cccc(-c2nn(C(=S)Nc3ccccc3)cc2-c2ccnc3ccccc23)n1`, the max response in the assay with HaCat [1] is -21.4% (inactive); in the assay on KB-3-1, -23.5% (inactive). The Potency result in the assay on MCC-13, in the assay with MCC-26, with MKL-1 and with MKL-2 was “inactive” throughout.
On to `N#Cc1ccc(C(c2ccc(C#N)cc2)n2cncn2)cc1`, for which the max response in the assay with HaCat [1] is 2.76% (inactive); in the assay with KB-3-1 it was -0.837% (inactive) and -6.35% (inactive); in the assay on NIH3T3, 2.6% (inactive). Besides, the Potency result with MCC-13, in the assay with MCC-26 and in the assay on MKL-2 was “inactive” in each case.
For `Fc1ccc(Cl)cc1-c1nc(Nc2ccncc2)c2nccnc2n1`, the compound was classed as inactive with HaCat [1] and with HACAT [2]. Further, the max response with KB-3-1 is 2.67% (inactive); in the assay with NIH3T3, -15.4% (inactive). The Potency result in the assay with MCC-13, with MKL-1 and with MKL-2 was “inactive” in each case.
For `Cc1c(CCOc2ccc(C(=O)O)cc2)c2cc(Cl)ccc2n1C(c1ccccc1)c1ccccc1`, the max response in the assay on HaCat [1] is 0.869% (inactive); in the assay with KB-3-1, -12.2% (inactive); in the assay on NIH3T3 it was -32.3% (inactive). The Potency result with MCC-13, in the assay on MCC-26, with MKL-1 and with MKL-2 was “inactive” in each case.
Take `O=C(C1CC1)N1CC[C@@H](Cn2c(-c3ccc(-c4ccc5occc5c4)cc3)nc3cnccc32)C1`: the max response in the assay on HaCat [1] is -11.7% (inactive); in the assay on KB-3-1 it was 3.71% (inactive); with NIH3T3, 1.4% (inactive). Also, the Potency entry in the assay with MCC-13, with MCC-26, with MKL-1 and in the assay with MKL-2 was “inactive” each time.
Take `COc1ccc2nc(S(=O)Cc3ncc(C)c(OC)c3C)[nH]c2c1` (centres undefined): the compound was classed as inactive in the assay on HaCat [1] and in the assay with HACAT [2]. Also, the max response with KB-3-1 was -5.29% (inactive); with NIH3T3, -7.21% (inactive) and -1.13% (inactive). The Potency result in the assay on MCC-13, with MCC-26, in the assay on MKL-1 and in the assay on MKL-2 was “inactive” in each case.
`CCOc1cc(N2CCC(O)CC2)ccc1Nc1ncc2c(n1)N(C)c1ccccc1C(=O)N2C`: the max response in the assay with HaCat [1] is 2.41% (inactive). The figures for the Potency in the assay with MKL-1 and in the assay on MKL-2 were 3.32 µM (active) and 2.64 µM (active), respectively.
